Results as given in ChEMBL document CHEMBL3988442, “University of Dundee, Small-Polar-MMV Screening Library” (2021).
The whole screen tested about 48,000 compounds, of which about 13,000 (27%) showed an effect of 50% or more. The list shows a part of the results.

The compounds below were run on Wolbachia pipientis (assay: Anti-Wolbachia Cell-Based Screen). Settings: 5 µM.
Format: functional
Design: scale not given: in the data most compounds retested in dose-response had high values

Compared with CC(=O)N(C)Cc1ccccc1NCc1c(C)cccc1C, CC(C)OCCCNC(=O)Nc1cccc2ncccc12 is higher in “Percent Effect” value: -18.14% for the first, -8.776% for the second.

Going from O=C(C1CC1)N1CC[C@H](c2nc3ccccc3o2)C1 to O=C(C1CC1)N1CC[C@H](c2nnc(-c3ccccc3F)o2)C1, the “Percent Effect” value falls from 7.952% to -4.544%.

Compared with CCc1c(C)nn2c(O)cc(C3CCN(C(=O)C4CC4)C3)nc12 (configuration not stated), CCc1nnc(CN2CCC(C3CCCCCN3C(=O)C3CC3)CC2)o1 (configuration not stated) is lower in “Percent Effect” value: 96.58% for the first, 5.041% for the second.

Compared with Cc1nc(C)n(CC2CCCN(Cc3cccc(C#N)c3)C2)n1 (configuration not stated), COc1cccc(CN2CCCC(Cn3nc(C)nc3C)C2)c1 (configuration not stated) is higher in “Percent Effect” value: -5.879% for the first, 103.7% for the second.

First: Cc1nc(C)n(CC2CN(Cc3cccc(C(N)=O)c3)CCO2)n1 (configuration not stated)
Second: Cc1nc(C)n(CC2CCCN(Cc3cccc(C(N)=O)c3)C2)n1 (configuration not stated)
The “Percent Effect” value of the first is lower: -4.426% for the first, 133.9% for the second.

Compared with Cc1nc(C)n(CC2CCCN(Cc3ccc4c(c3)OCCO4)C2)n1 (configuration not stated), COc1ccc(CN2CCCC(Cn3nc(C)nc3C)C2)cc1F (configuration not stated) is lower in “Percent Effect” value: 92.75% for the first, -3.884% for the second.

Compared with Cc1nc(C)n(CC2CCCN(Cc3cccnc3)C2)n1 (configuration not stated), Cc1nc(C)n(CC2CN(Cc3cccnc3)CCO2)n1 (configuration not stated) is lower in “Percent Effect” value: 89.08% for the first, 5.869% for the second.

First: Cc1nc(C)n(CC2CCCN(Cc3ccc(C(N)=O)cc3)C2)n1 (configuration not stated)
Second: CC(C)C1CN(S(=O)(=O)C2CC2)CCCN1Cc1ccc(F)cc1 (configuration not stated)
The “Percent Effect” value of the first is lower: -2.004% for the first, -0.9864% for the second.

Going from COC(=O)c1ccc(C(=O)NCc2ccco2)nc1 to O=C(Nc1ccc(Cl)cc1C(=O)NCCN1CCOCC1)c1ccco1, the “Percent Effect” value rises from -23.57% to 134.1%.

First: CCc1nccn1CCC(=O)N1CC[C@@H](c2ccc(F)cc2)[C@H](O)C1
Second: CCOCC(=O)N1C[C@@H](O)[C@H](N(C)Cc2ccc(OC)cc2)C1
The “Percent Effect” value of the first is lower: -13.2% for the first, -9.013% for the second.

First: COc1ccccc1C1(CNc2nnc(C)c(C)c2C#N)CCOCC1
Second: N#Cc1ccccc1N1CCN(C(=O)NCCN2CCOCC2)CC1
The “Percent Effect” value of the first is higher: 0.2404% for the first, -5.749% for the second.

Compared with Cc1cc(CN(C)C(=O)NCC2CCS(=O)(=O)C2)no1 (configuration not stated), Cc1ccc(-c2nc(C(=O)NCC3CCOC3)cs2)cc1 (configuration not stated) is higher in “Percent Effect” value: -10.09% for the first, 113.2% for the second.

First: Cc1nc(CNC(=O)NC2CC(C)(C)OC2(C)C)sc1C (configuration not stated)
Second: O=C(NCC1CCOC1)c1csc(-c2ccco2)n1 (configuration not stated)
The “Percent Effect” value of the first is lower: -0.2444% for the first, 5.751% for the second.

First: O=C(NCCCO)Nc1cnc2cc(Cl)ccc2c1O
Second: O=C(NCCO)Nc1cnc2cc(Cl)ccc2c1O
The “Percent Effect” value of the first is lower: 96.93% for the first, 99.99% for the second.

Compared with O=C(NCCN1CCOCC1)Nc1cnc2cc(Cl)ccc2c1O, O=C(NCCCN1CCOCC1)Nc1cnc2cc(Cl)ccc2c1O is lower in “Percent Effect” value: 96.85% for the first, -16.9% for the second.

Compared with CNC(=O)Nc1cnc2cc(Cl)ccc2c1O, O=C(NCC1CC1)Nc1cnc2cc(Cl)ccc2c1O is lower in “Percent Effect” value: 96.42% for the first, -14.95% for the second.

Compared with O=C(NCCCO)Nc1cccc(Cl)c1F, O=C(NCCO)Nc1cccc(Cl)c1SC(F)F is higher in “Percent Effect” value: -20.85% for the first, 0.2889% for the second.

First: CC(CO)NC(=O)Nc1ccc(Cl)cc1OCC(F)(F)F (configuration not stated)
Second: CC(C)OC(=O)c1ccc(Cl)c(NC(=O)NCCN2CCOCC2)c1
The “Percent Effect” value of the first is lower: -4.812% for the first, -2.134% for the second.

First: N[C@H]1CN(C(=O)c2cnc3cc(Cl)ccc3c2O)C[C@@H]1C1CC1
Second: Cc1cccc(CN2C[C@@H]3CN(C(=O)c4ccnnc4)C[C@@H]3C2=O)c1
The “Percent Effect” value of the first is higher: 6.977% for the first, -7.292% for the second.

First: CC(=O)NC(C(=O)N(C)Cc1nnc2n1CCC2)C(C)C (configuration not stated)
Second: COc1ccc(CN(C)[C@@H]2CN(S(=O)(=O)C(C)C)C[C@H]2O)cc1
The “Percent Effect” value of the first is lower: 2.941% for the first, 105.6% for the second.

Compared with Cc1cc(C(=O)N2C[C@@H]3COC[C@]3(c3nnc(C4CC4)o3)C2)on1, Cc1cccc(CN2C[C@@H]3CN(C(=O)C4CCOC4)C[C@@H]3C2=O)c1 (some centres not stated) is higher in “Percent Effect” value: -20.3% for the first, 100.9% for the second.

Compared with COc1ccccc1OC1CN(C(=O)C(c2ccc(F)cc2)N(C)C)C1 (configuration not stated), CC(C)S(=O)(=O)N1C[C@@H](O)[C@H](N(C)Cc2ccc(F)cc2)C1 is higher in “Percent Effect” value: -23.44% for the first, 92.86% for the second.

Going from CCOc1c(Br)cc(C2C3=C(COC3=O)Nc3[nH]nc(C)c32)cc1OC (configuration not stated) to COc1cc(CN2CCCC(Nc3cccc(F)c3)C2)cc(OC)c1O (configuration not stated), the “Percent Effect” value rises from -13.27% to 11.19%.

Going from Cc1cnc(C(=O)N(C)Cc2nc(-c3ccccn3)no2)cn1 to O=C(Nc1ccn(Cc2cccc3cccnc23)n1)C1COCCO1 (configuration not stated), the “Percent Effect” value falls from -1.871% to -13.67%.

Compared with Fc1ccccc1Cc1noc(CN2CCC(N3CCSCC3)CC2)n1, O=C(O)C(F)(F)F.O=C1[C@H]2CN(C3CCOCC3)C[C@H]2CN1Cc1cccc(F)c1 is lower in “Percent Effect” value: 5.463% for the first, -0.9945% for the second.

Going from Cc1ccccc1N1CCCN(C(=O)c2cn(C)c3ccccc23)CC1 to O=C(Nc1ccccc1C(=O)NCCN1CCOCC1)c1ccco1, the “Percent Effect” value falls from 5.002% to 0.2432%.

First: O=C(Nc1ccc(I)cc1C(=O)NCCN1CCOCC1)c1ccco1
Second: Cc1cccc(CN2C[C@@H]3CN(C(=O)c4ccco4)C[C@@H]3C2=O)c1
The “Percent Effect” value of the first is higher: 13.86% for the first, -8.497% for the second.

Going from Cc1ccc([C@@H]2CN(S(=O)(=O)C(C)C)C[C@H]2N(C)C)cc1 to CC(C)C1CN(S(=O)(=O)N2CCCC2)CCCN1Cc1ccc(F)cc1 (configuration not stated), the “Percent Effect” value falls from 4.129% to -9.548%.

Compared with CC(C)(C)Cc1noc2ncc(C(=O)N3CCSCC3)cc12, COc1ccc(F)c(CN2CCCC(O)(CNCC(C)(C)C)C2=O)c1 (configuration not stated) is higher in “Percent Effect” value: -2.131% for the first, 1.776% for the second.

Going from O=C(C1CCOC1)N1C[C@H]2CN(Cc3cccc(F)c3)C(=O)[C@H]2C1 (some centres not stated) to O=C(c1ccsc1)N1C[C@H]2CN(Cc3cccc(F)c3)C(=O)[C@H]2C1, the “Percent Effect” value falls from 101.2% to -13.46%.

First: C[C@@H]1CN(C(=O)c2cn(CCN3CCCCC3)nn2)C[C@H](C)O1
Second: O=C(c1csc(-c2ccco2)n1)N(CC1CCOC1)C1CC1 (configuration not stated)
The “Percent Effect” value of the first is lower: -14.27% for the first, -4.102% for the second.

First: O=C(NCC1CCOC1)c1csc(-c2ccc(F)cc2)n1 (configuration not stated)
Second: O=C(NCC1CCOC1)c1csc(-c2ccc(Cl)cc2)n1 (configuration not stated)
The “Percent Effect” value of the first is lower: 81.86% for the first, 107.7% for the second.

Compared with Cc1ccc(-c2cc(C(=O)NCC3CCOC3)n[nH]2)s1 (configuration not stated), O=C(NCC1CCOC1)c1csc(-c2cccc(Cl)c2)n1 (configuration not stated) is higher in “Percent Effect” value: -13.79% for the first, 7.495% for the second.

For O=C(NCC1CCOC1)c1csc(-c2ccccc2)n1 (configuration not stated), the “Percent Effect” value was 102.2%.
